Bioassay records deposited in PubChem by National Center for Advancing Translational Sciences (NCATS).
The list is not random: actives were taken first. Their share in the collection is about 19%.
HT1080NT lethal – kills 2HG-producing HT-1080-NT fibrosarcoma cells. HT-1080-NT fibrosarcoma viability, CellTiter-Glo ATP luminescence, 48 h. Potency, µM (series often up to 46.1 µM), without a hit: at the top dose activity, negative = less viability, most hits filed as cytotoxic. hit rate 1.6% among 360,000. AID 686970;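 further: NT is the 2HG producing partner of a matched IDH1 knockdown line; 0% = DMSO-treated cells and -100% = media-only wells without cells; nearly all actives have a fitted effect of over 55% in size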
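Viability of the 2HG-overproducing fibrosarcoma line after 48 hours of compound exposure at 37 degrees C was determined by luminescence with CellTiter-Glo, and concentration-effect curves were then fitted and categorized.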
DT40 TDP1 no CPT – qHTS for Inhibitors of human tyrosyl-DNA phosphodiesterase 1 (TDP1): qHTS in cells in absence of CPT; hit rate 15% among 420,000; Potency, µM (titrated, usually from 46.2 µM), for the others: top-dose activity change, negative = growth inhibition, usual class: inhibitors; DT40 Tdp1-/- hTDP1 cells, no CPT, ATP luminescence, 48 h; AID 686978, 2013; further: nearly all actives have a fitted effect of over 55% in size
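Seeded 400 DT40-hTDP1 cells/well (vehicle DMSO, no 20 nM CPT); pinned compounds; ≥48 hr at 37 °C; CellTiter-Glo luminescence as viability measure.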
HT1080 IDH1KD tx – HT-1080 IDH1 knockdown cell toxicity (counter line). HT-1080 IDH1 knockdown viability, ATP luminescence, 48 h. Potency, µM (doses to about 46.1 µM), without a hit: top-dose activity, negative = toxicity, usual class: cytotoxic. hit rate 2% among 360,000. AID 686971;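 further: 0% = DMSO wells and -100% = cell-free medium wells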
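Cytotoxicity counter-line: IDH1KD HT-1080, 48 h, CellTiter-Glo. Curves classed by r2, magnitude and activity.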
DT40 TDP1 CPT – DT40-hTDP1 cell growth loss with CPT. chicken DT40 Tdp1-/-;hTDP1 cells + 20 nM CPT, ATP luminescence, 48 h. Potency, µM (series often up to 46.2 µM), inactives show at the highest dose activity change, negative = growth inhibition, hits mostly inhibitors. hit rate 12% among 420,000. AID 686979; further: nearly all actives have a fitted effect of over 55% in size
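Chicken DT40 Tdp1-/- cells stably complemented with human TDP1 were seeded at 400 cells/well in medium containing 20 nM camptothecin, exposed to pin-transferred compounds, and grown at 37 °C for at least 48 hr. Viability was read as ATP luminescence.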
KB-3-1 cytotox – KB-3-1 parental cell cytotoxicity; KB-3-1 viability, CellTiter-Glo ATP luminescence, 72 h; Potency, µM (doses to about 46.1 µM), actives largely listed as cytotoxic; hit rate 1.4% among 400,000; further: nearly all actives have a fitted effect of over 60% in size
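Multi-concentration cytotoxicity screen in KB-3-1 cells grown in DMEM lacking phenol red with 10% FBS. After 72 h at 37 °C with compound, ATP-dependent luminescence was recorded.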
KB-V1 cytotox – kills drug-selected multidrug resistant KB-V1 cells; KB-V1 MDR cells viability, CellTiter-Glo, 72 h; Potency, µM (doses to about 46.1 µM), hits mostly cytotoxic; hit rate 3.4% among 400,000; further: nearly all actives have a fitted effect of over 60% in size
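Cells of the MDR subline KB-V1 are plated, dosed with compound at multiple concentrations, and incubated 72 h at 37 degrees C; CellTiter-Glo is then added and luminescence read after 10 min.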
An asterisk follows results filed as active; i = inactive; ? = inconclusive; nt = not tested or not shown. The call rests on the fitted dose curve; in most records, active means well fitted curve in the direction sought with a large enough effect; inconclusive means small, poorly fitted or top-dose-only effect, or another doubt; inactive means no such curve, though single readings can be large; an effect the other way counts as inactive or inconclusive. Unless noted, on the % scale 0 is the no-effect control and ±100 the full control effect; potency means the concentration at half of the fitted maximal effect.

SMILES	HT1080NT lethal	DT40 TDP1 no CPT	HT1080 IDH1KD tx	DT40 TDP1 CPT	KB-3-1 cytotox	KB-V1 cytotox
c1ccc(-c2cn3nc(-c4ccccc4)c(-c4ccccc4)nc3n2)cc1	13.6%	?	9.0%	?	i	13µM*
CC(C)C[C@H]1CN=C(N(C)C)N1CC1CCCCCC1	-8.9%	20.6µM*	-0.5%	13µM*	i	i
Cc1ccc(SCC(=O)c2c(C)[nH]c3ccccc23)cc1	28.9%	-8.6%	29.9%	17.7%	i	i
CCCCc1c(O)c2ccccc2[nH]c1=O	16.6%	-2.2%	25.8%	-9.5%	i	i
COc1ccc2nc(NC(=O)c3ccco3)sc2c1	-25.1%	?	-11.1%	?	?	i
COc1ccccc1C(=O)NC(CCSC)C(=O)N1CCC(Cc2ccccc2)CC1 (stereo not drawn)	-8.9%	18.4µM*	-4.9%	14.6µM*	i	i
CCOc1ccc(NC(=O)C(Cc2ccccc2)N2C(=O)c3cccc4cccc(c34)C2=O)cc1 (stereo not drawn)	-17.9%	8.2µM*	-19.7%	11.6µM*	?	?
O=S(=O)(Nc1nc2ccccc2nc1N1CCc2ccccc2C1)c1ccc(Cl)cc1	-3.0%	?	-16.5%	?	14.6µM*	14.6µM*
Cc1cc2c(cc1S(=O)(=O)N1CCN(c3cccc(C(F)(F)F)c3)CC1)OCC(=O)N2	8.1%	?	-1.9%	18.4µM*	i	i
CCc1ccc(NCc2cc3cc4c(cc3n(CC(=O)Nc3ccc(Cl)cc3)c2=O)OCO4)cc1	nt	nt	nt	nt	?	i
Cc1ccc2c(CC(=O)NCc3ccccc3)coc2c1C	nt	3.26µM*	nt	4.11µM*	?	?
CC(=O)Nc1nc2ccc(NC(=O)c3ccco3)cc2s1	2.3%	18.4µM*	2.1%	?	i	i
Cc1csc2nc(O)c(C(=O)NC3CCCCC3)c(=O)n12	-8.0%	?	1.0%	?	i	20.6µM*
Cc1ccc(-c2cn3nc(-c4ccccc4)c(-c4ccccc4)nc3n2)cc1	5.6%	?	-1.9%	?	i	i
CC(C)Cn1c(C(C)NC(=O)Cc2ccccc2)nc2ccccc21 (stereo not drawn)	-4.7%	6.51µM*	-3.9%	11.6µM*	i	i
Cc1nn(CC(=O)Nc2ccc3c(c2)nc2n3CCN(C3CCCCC3)C2)c(=O)c2ccccc12	-23.3%	?	-10.8%	?	i	?
C[C@@]12C(=O)N(c3cccc(F)c3)C(=O)N1[C@@H]1c3ccccc3OC[C@@H]1[C@H]2c1ccccc1	?	14.6µM*	-3.1%	?	?	?
COc1ccc(C2=NO[C@@H]3C(=O)N(c4ccc5c(c4)OCCO5)C(=O)[C@H]23)cc1OC	-0.4%	-6.3%	5.2%	-7.5%	i	i
O=C(Nc1ccccc1-c1ccccc1)NC1CC2CCCC(C1)N2Cc1ccc(F)cc1 (stereo not drawn)	-17.1%	23.1µM*	-17.1%	20.6µM*	i	i
COc1ccc(CCNC(=O)c2c(C)nn(-c3ccc(F)cc3)c2-n2cccc2)c(OC)c1OC	nt	nt	nt	nt	?	11.6µM*
COc1ccc(S(=O)(=O)N(C)Cc2cccs2)cc1Br	4.0%	-7.7%	1.6%	5.7%	i	i
CCCSc1ncnc2[nH]ncc12	7.3%	-36.9%	10.9%	-10.8%	i	?
CCc1ccc(Nc2n[n+](-c3ccccc3)c(-c3ccc(OC)c(Br)c3)s2)cc1	-22.5%	?	-26.5%	16.4µM*	?	i
O=C(NC1CCOc2ccccc21)c1ccccn1 (stereo not drawn)	6.8%	-4.8%	8.2%	5.0%	i	?
Cc1cnn(Cc2ccccc2)c1N	-0.9%	12.1%	0.6%	-6.8%	i	i
CCCOc1ccc(C(=O)NCC(c2cccs2)N(C)C)cc1 (stereo not drawn)	-2.6%	-27.3%	-7.5%	-2.2%	i	i
